PubChem BioAssay (NCATS)
Inconclusive results are not listed. Entries that show only a call come without a potency. The source made the active and inactive calls. Calls come from the whole dose curve; as a rule, active = well fitted curve in the direction sought with a large enough effect; inconclusive = small, poorly fitted or top-dose-only effect, or another doubt; inactive = no such curve, though single readings can be large; an effect the other way counts as inactive or inconclusive.

Legend:
[1] = qHTS of pediatric cancer cell lines to identify multiple opportunities for drug repurposing: Primary screen for SK-N-SH cells (AID 1347098); note: nearly all actives have a fitted effect of over 65% in size; note: potency is the fitted concentration of half-maximal effect
How it was run: (§1)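 Cells (500-1,000/well) rested 5 h, then received compounds for 48 h; metabolically active cells were measured by CellTiter-Glo luminescence. Final concentrations spanned up to 46 µM (MIPE, 11-point) or 0.59 nM-46 µM (NPC, 8-point) in primary screens, 11-point in follow-ups.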

[2] = qHTS of pediatric cancer cell lines to identify multiple opportunities for drug repurposing: Primary screen for NB1643 cells (AID 1347099); note: nearly all actives have a fitted effect of over 50% in size
How it was run: (§2)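 ATP-based luminescence (CellTiter-Glo) quantifies viability after a 48-hour exposure. Compounds are dosed across 8 or 11 final concentrations; DMSO and 2.3 µM bortezomib serve as controls.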

[3] = qHTS of pediatric cancer cell lines to identify multiple opportunities for drug repurposing: Primary screen for LAN-5 cells (AID 1347100); note: potency is the fitted concentration of half-maximal effect
How it was run: as §1

[4] = qHTS of pediatric cancer cell lines to identify multiple opportunities for drug repurposing: Primary screen for BT-12 cells (AID 1347101); note: nearly all actives have a fitted effect of over 25% in size
How it was run: as §1

[5] = qHTS of pediatric cancer cell lines to identify multiple opportunities for drug repurposing: Primary screen for Rh18 cells (AID 1347102); note: nearly all actives have a fitted effect of over 65% in size
How it was run: as §1

[6] = qHTS of pediatric cancer cell lines to identify multiple opportunities for drug repurposing: Primary screen for RD cells (AID 1347104); note: nearly all actives have a fitted effect of over 55% in size
How it was run: as §2

[7] = qHTS of pediatric cancer cell lines to identify multiple opportunities for drug repurposing: Primary screen for MG 63 (6-TG R) cells (AID 1347105); note: nearly all actives have a fitted effect of over 50% in size
How it was run: as §2

[8] = qHTS of pediatric cancer cell lines to identify multiple opportunities for drug repurposing: Primary screen for control Hh wild type fibroblast cells (AID 1347106);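 note: series mostly up to about 46 µM; a drop in luminescence marks cytotoxicity and a rise apparent proliferation; nearly all actives have a fitted effect of over 55% in size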
How it was run: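 Viability after 48 h compound treatment at 37C, 500-1,000 cells/well, read as ATP luminescence with CellTiter-Glo. Primary screens used 11-point (MIPE, 0.78 nM-46 µM) or 8-point (NPC, 0.59 nM-46 µM) final concentrations; follow-up screens used 11-point dilutions.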

[9] = qHTS of pediatric cancer cell lines to identify multiple opportunities for drug repurposing: Primary screen for Rh30 cells (AID 1347107); note: series mostly up to about 46 µM; nearly all actives have a fitted effect of over 75% in size
How it was run: as §1

[10] = qHTS of pediatric cancer cell lines to identify multiple opportunities for drug repurposing: Primary screen for OHS-50 cells (AID 1347103); note: nearly all actives have a fitted effect of over 40% in size
How it was run: as §1

For `C[C@H]1CNCCc2ccc(Cl)cc21`, the Potency [1] was “inactive”, the Potency [2] was “inactive” and the Potency [3] was “inactive”. For the same compound, the Potency [4] was “inactive”, the Potency [5] was “inactive” and the Potency [6] was “inactive”. The Potency [7] was “inactive”, the Potency [8] was “inactive” and the Potency [9] was “inactive”.

In the case of `CN(C)C(=O)Oc1cc(OC(=O)N(C)C)cc(C(O)CNC(C)(C)C)c1` (stereo not given), the Potency [1] was “inactive”, the Potency [2] was “inactive” and the Potency [3] was “inactive”. For the same compound, the Potency [4] was “inactive”, the Potency [5] was “inactive” and the Potency [10] was “inactive”. The Potency [6] was “inactive”, the Potency [7] was “inactive” and the Potency [8] was “inactive”. The Potency [9] was “inactive”.

With `c1cc2c(c(N3CCNCC3)c1)OCCO2` the Potency [1] was “inactive”, the Potency [2] was “inactive” and the Potency [3] was “inactive”. The Potency [4] was “inactive”, the Potency [5] was “inactive” and the Potency [10] was “inactive”. For the same compound, the Potency [6] was “inactive”, the Potency [7] was “inactive” and the Potency [8] was “inactive”. For the same compound, the Potency [9] was “inactive”.

With `CN(C)CCc1c[nH]c2cccc(O)c12` the Potency [1] was 35 µM (active), the Potency [2] was “inactive” and the Potency [3] was 38.2 µM (active). The Potency [4] was “inactive”, the Potency [5] was “inactive” and the Potency [10] was “inactive”. The Potency [7] was “inactive”, the Potency [8] was “inactive” and the Potency [9] was “inactive”.

With `CCCC(C)C1(CC)C(=O)N=C(S)NC1=O` (stereo not given) the Potency [1] was “inactive”, the Potency [2] was “inactive” and the Potency [3] was “inactive”. The Potency [4] was “inactive”, the Potency [5] was “inactive” and the Potency [10] was “inactive”. The Potency [6] was “inactive”, the Potency [7] was “inactive” and the Potency [8] was “inactive”. The Potency [9] was “inactive”.

With `C[C@@H]1CC[C@H]2[C@@H](C)C(=O)O[C@@H]3O[C@@]4(C)CC[C@@H]1[C@]32OO4` the Potency [1] was “inactive”, the Potency [2] was “inactive” and the Potency [3] was “inactive”. For the same compound, the Potency [5] was “inactive”, the Potency [10] was “inactive” and the Potency [7] was “inactive”. For the same compound, the Potency [8] was “inactive” and the Potency [9] was “inactive”.

With `COP(=O)(OC)C(O)C(Cl)(Cl)Cl` (stereo not given) the Potency [1] was “inactive”, the Potency [2] was “inactive” and the Potency [3] was “inactive”. The Potency [4] was “inactive”, the Potency [5] was “inactive” and the Potency [10] was “inactive”. For the same compound, the Potency [6] was “inactive”, the Potency [7] was “inactive” and the Potency [8] was “inactive”. For the same compound, the Potency [9] was “inactive”.

For `CCN(CC)CCOC(=O)C(C)(c1ccccc1)c1ccccc1`, the Potency [1] was “inactive”, the Potency [2] was “inactive” and the Potency [3] was “inactive”. For the same compound, the Potency [4] was “inactive”, the Potency [5] was “inactive” and the Potency [6] was “inactive”. For the same compound, the Potency [7] was “inactive”, the Potency [8] was “inactive” and the Potency [9] was “inactive”.

In the case of `O=C(CCCN1CCC(n2c(=O)[nH]c3ccccc32)CC1)c1ccc(F)cc1`, the Potency [1] was “inactive”, the Potency [2] was “inactive” and the Potency [3] was “inactive”. The Potency [5] was “inactive”, the Potency [6] was “inactive” and the Potency [7] was “inactive”. The Potency [8] was “inactive” and the Potency [9] was “inactive”.

With `C=CCOC(Cn1ccnc1)c1ccc(Cl)cc1Cl` (stereo not given) the Potency [1] was “inactive”, the Potency [2] was “inactive” and the Potency [3] was “inactive”. The Potency [5] was “inactive”, the Potency [6] was “inactive” and the Potency [7] was “inactive”. For the same compound, the Potency [8] was “inactive” and the Potency [9] was “inactive”.

For `NC(=O)CN1CCCC1=O`, the Potency [1] was “inactive”, the Potency [2] was “inactive” and the Potency [3] was “inactive”. For the same compound, the Potency [4] was “inactive”, the Potency [5] was “inactive” and the Potency [10] was “inactive”. For the same compound, the Potency [6] was “inactive”, the Potency [7] was “inactive” and the Potency [8] was “inactive”. The Potency [9] was “inactive”.

For `CCN(CC)Cc1nccn1-c1ccc([N+](=O)[O-])cc1C(=O)c1ccccc1Cl`, the Potency [1] was “inactive”, the Potency [2] was “inactive” and the Potency [3] was “inactive”. The Potency [4] was “inactive”, the Potency [5] was “inactive” and the Potency [6] was “inactive”. For the same compound, the Potency [7] was “inactive”, the Potency [8] was “inactive” and the Potency [9] was “inactive”.
